# Source: PubChem BioAssay (EPA / NIEHS)
# Results filed as inconclusive are left out. Calls of active or inactive are those of the source. How the source made its calls: active means hit-call score of the fitted dose curve at least 0.9, where 1 is the maximum; inconclusive means response in the unintended direction; inactive means score below 0.9.
# Key:
# [1] = target: Cellular tumor antigen p53 (Homo sapiens) (UniProt P04637); assay: TOX21_p53_BLA_p5_ratio: Tox21 HCT-116 p53 Agonism Beta-lactamase Assay, Ratio, Phase 5 (AID 2283599)
# Sequence of Cellular tumor antigen p53 (Homo sapiens) (P04637 whole entry, looked up): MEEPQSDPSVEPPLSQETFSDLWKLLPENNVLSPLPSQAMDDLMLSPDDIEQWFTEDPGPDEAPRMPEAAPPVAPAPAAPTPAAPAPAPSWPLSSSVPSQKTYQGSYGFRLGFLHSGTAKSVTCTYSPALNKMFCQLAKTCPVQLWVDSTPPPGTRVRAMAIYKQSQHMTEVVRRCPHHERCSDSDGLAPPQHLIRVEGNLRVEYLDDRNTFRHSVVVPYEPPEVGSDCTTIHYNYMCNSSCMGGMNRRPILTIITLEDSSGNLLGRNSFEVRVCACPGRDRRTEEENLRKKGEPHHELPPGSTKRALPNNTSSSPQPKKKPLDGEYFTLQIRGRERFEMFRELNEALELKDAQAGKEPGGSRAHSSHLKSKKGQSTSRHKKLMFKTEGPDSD
# Summary of the method: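 HCT-116 cells carrying a p53-inducible beta-lactamase reporter were seeded at 4000 cells/well and dosed after 5 h with compound in DMSO (217-fold dilution). After 16 h at 37C, CCF4-AM substrate was added for 2 h, and the 460/530 nm emission ratio was scored as gain-of-signal versus DMSO.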
# [2] = TOX21_p53_BLA_p5_viability: Viability Assessment in the Tox21 HCT-116 p53 Agonism Beta-lactamase Assay, Phase 5 (AID 2283600)
# Summary of the method: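 ATP luminescence (CellTiter-Glo, 30 min, RT) served as the viability read-out, with loss of signal indicating cytotoxicity. Compounds in DMSO were pinned at a 217-fold dilution onto 4000 cells/well and incubated 16 h, 37C.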
# [3] = Tanguay_ZF_120hpf_MORT_legacy: (Legacy) Oregon State University Tanguay Lab 120 Hour Post-fertilization zebrafish Assay for Mortality (AID 2283633)
# Summary of the method: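 Brightfield scoring of embryo death (binary) at 24 and 120 hpf; static exposure 6–120 hpf, 28C, sealed and foil-covered. Pronase-dechorionated 5D wild-type larvae, single embryo per well. DMSO 0.64% v/v; trimethyltin chloride 5uM positive control.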
# [4] = Tanguay_ZF_120hpf_YSE_legacy: (Legacy) Oregon State University Tanguay Lab 120 Hour Post-fertilization zebrafish Assay for Yolk Sac Edema (AID 2283634);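 on AC50: actives raise the incidence of yolk sac edema above the DMSO baseline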
# Summary of the method: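 Binary brightfield scoring of yolk sac edema at 120 hpf; DMSO baseline, gain-of-signal fitting. Dechorionated 5D larvae, one per well, static exposure 6–120 hpf, 28C, 0.64% DMSO. Dead embryos not scored.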
# [5] = Tanguay_ZF_120hpf_AXIS_legacy: (Legacy) Oregon State University Tanguay Lab 120 Hour Post-fertilization zebrafish Assay for Body Axis Malformation (AID 2283635);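 on AC50: potency for an increased fraction of larvae scored with body axis malformation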
# Summary of the method: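 Embryos: 5D wild-type, pronase-dechorionated 4 hpf; static exposure 6–120 hpf, 28C, sealed, dark, 1 embryo/well, 0.64% DMSO. 120 hpf axis malformation scored present/absent; dead embryos excluded. Analysed as gain of signal vs DMSO.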
# [6] = Tanguay_ZF_120hpf_EYE_legacy: (Legacy) Oregon State University Tanguay Lab 120 Hour Post-fertilization zebrafish Assay for Eye Malformation (AID 2283636);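 further: binary presence or absence of eye malformation scored by brightfield in 120 hpf larvae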
# Summary of the method: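 Static waterborne exposure of dechorionated zebrafish embryos (strain Tropical 5D), 6 to 120 hpf, sealed plates at 28C, 0.64% DMSO vehicle. Eye malformation is scored as a binary endpoint, with gain of signal analysed relative to DMSO.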
# [7] = Tanguay_ZF_120hpf_SNOU_legacy: (Legacy) Oregon State University Tanguay Lab 120 Hour Post-fertilization zebrafish Assay for Snout Malformation (AID 2283637)
# Summary of the method: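 Dechorionated zebrafish, individually housed from 6 hpf in covered, sealed wells at 28C with 0.64% DMSO vehicle, were examined at 120 hpf for snout malformation. Responses were binary and analysed positive-direction relative to DMSO.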
# [8] = Tanguay_ZF_120hpf_JAW_legacy: (Legacy) Oregon State University Tanguay Lab 120 Hour Post-fertilization zebrafish Assay for Jaw Malformation (AID 2283638);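 on AC50: active means more embryos with jaw malformation than DMSO controls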
# Summary of the method: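 Binary jaw-malformation calls at 120 hpf by brightfield imaging; DMSO (0.64% v/v) = baseline. Embryos: 5D wild-type, pronase-dechorionated, one per well from 6 hpf, static exposure, 28C, sealed, dark.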
# [9] = target: Cellular tumor antigen p53 (Homo sapiens) (UniProt P04637); assay: TOX21_p53_BLA_p4_ratio: Tox21 HCT-116 p53 Agonism Beta-lactamase Assay, Ratio, Phase 4 (AID 2283601)
# Summary of the method: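 HCT116 cells carrying an inducible beta-lactamase reporter were plated at 4000 cells/well, rested 5 h, then exposed to compounds in DMSO (217-fold dilution) for 16 h at 37C. CCF4-AM substrate was loaded 2 h at room temperature; 460/530 nm emission ratio scored gain-of-signal versus DMSO.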
structure (smiles),measurement,setting,value
CCCCOC(=O)c1ccccc1C(=O)O,outcome,[1],inactive
same,outcome,[2],inactive
same,outcome,[3],inactive
same,outcome,[4],inactive
same,outcome,[5],inactive
same,outcome,[6],inactive
same,outcome,[7],inactive
same,outcome,[8],inactive
CCC(=NOC/C=C/Cl)C1=C(O)CC(C2CCOCC2)CC1=O (configuration not stated),outcome,[2],inactive
same,outcome,[9],inactive
same,outcome,[3],inactive
same,outcome,[4],inactive
same,outcome,[5],inactive
same,outcome,[6],inactive
same,outcome,[7],inactive
same,outcome,[8],inactive
CC(C)N(C(=O)SCC(Cl)=C(Cl)Cl)C(C)C,outcome,[2],inactive
same,outcome,[9],inactive
same,outcome,[3],inactive
same,outcome,[4],inactive
same,outcome,[5],inactive
same,outcome,[6],inactive
same,outcome,[7],inactive
CN(C)[C@@H]1C(=O)C(C(N)=O)=C(O)[C@@]2(O)C(=O)C3=C(O)c4c(O)cccc4[C@@](C)(O)[C@H]3[C@H](O)[C@@H]12,outcome,[3],inactive
same,outcome,[4],inactive
same,outcome,[5],inactive
same,outcome,[6],inactive
same,outcome,[7],inactive
same,outcome,[8],inactive
CNC(=O)ON=C(C)SC,outcome,[2],inactive
same,outcome,[9],inactive
same,outcome,[3],inactive
same,outcome,[4],inactive
same,AC50,[5],10.1 µM (active)
same,outcome,[6],inactive
same,outcome,[7],inactive
same,AC50,[8],39.5 µM (active)
Cc1cc(C2CC2)nc(Nc2ccccc2)n1,outcome,[2],inactive
same,AC50,[9],72.6 µM (active)
same,outcome,[3],inactive
same,outcome,[5],inactive
same,outcome,[6],inactive
same,outcome,[7],inactive
same,outcome,[8],inactive
CCCOCC(=Nc1ccc(Cl)cc1C(F)(F)F)n1ccnc1,AC50,[2],31.2 µM (active)
same,AC50,[9],46.2 µM (active)
same,outcome,[3],inactive
same,outcome,[4],inactive
same,outcome,[5],inactive
same,outcome,[7],inactive
same,outcome,[8],inactive
CCCSP(=O)(OCC)SCCC,outcome,[4],inactive
same,outcome,[5],inactive
same,outcome,[6],inactive
same,outcome,[7],inactive
same,outcome,[8],inactive
COP(=O)(OC)C(O)C(Cl)(Cl)Cl (configuration not stated),outcome,[2],inactive
same,outcome,[9],inactive
same,outcome,[3],inactive
same,AC50,[4],56.1 µM (active)
same,outcome,[5],inactive
same,outcome,[6],inactive
same,outcome,[7],inactive
same,outcome,[8],inactive
Nc1nc(N)nc(NC2CC2)n1,outcome,[2],inactive
same,outcome,[9],inactive
same,outcome,[3],inactive
same,outcome,[4],inactive
same,outcome,[5],inactive
same,outcome,[6],inactive
same,outcome,[7],inactive
same,outcome,[8],inactive
CC(COc1ccc(Oc2ccccc2)cc1)Oc1ccccn1 (configuration not stated),outcome,[9],inactive
same,outcome,[3],inactive
same,outcome,[5],inactive
same,outcome,[7],inactive
same,outcome,[8],inactive
COP(=O)(NC(C)=O)SC (configuration not stated),outcome,[9],inactive
same,outcome,[3],inactive
same,outcome,[4],inactive
same,outcome,[5],inactive
same,outcome,[6],inactive
same,outcome,[7],inactive
same,outcome,[8],inactive
CCOC(=O)COc1cc(-c2nn(C)c(OC(F)F)c2Cl)c(F)cc1Cl,outcome,[9],inactive
same,outcome,[3],inactive
same,outcome,[4],inactive
same,outcome,[5],inactive
same,outcome,[6],inactive
same,outcome,[8],inactive
Cc1ccn2nc(S(=O)(=O)Nc3c(F)cccc3F)nc2n1,outcome,[3],inactive
same,outcome,[4],inactive
same,outcome,[5],inactive
same,outcome,[6],inactive
same,outcome,[7],inactive
same,outcome,[8],inactive
CCc1cnc(C2=NC(C)(C(C)C)C(=O)N2)c(C(=O)O)c1 (configuration not stated),outcome,[3],inactive
same,outcome,[4],inactive
same,outcome,[5],inactive
same,outcome,[6],inactive
same,outcome,[7],inactive
same,outcome,[8],inactive
CN1COCN(Cc2cnc(Cl)s2)C1=N[N+](=O)[O-],outcome,[9],inactive
same,outcome,[3],inactive
same,outcome,[4],inactive
same,outcome,[5],inactive
same,outcome,[6],inactive
same,outcome,[7],inactive
same,outcome,[8],inactive
CNc1cnn(-c2cccc(C(F)(F)F)c2)c(=O)c1Cl,outcome,[3],inactive
same,outcome,[4],inactive
same,outcome,[5],inactive
same,outcome,[6],inactive
same,outcome,[7],inactive
same,outcome,[8],inactive
O=[N+]([O-])c1cc(C(F)(F)F)c(Cl)c([N+](=O)[O-])c1Nc1ncc(C(F)(F)F)cc1Cl,outcome,[3],inactive
same,outcome,[4],inactive
same,outcome,[5],inactive
same,outcome,[7],inactive
same,outcome,[8],inactive
CCCSP(=O)(OCC)Oc1ccc(Br)cc1Cl (configuration not stated),outcome,[2],inactive
same,outcome,[9],inactive
same,outcome,[3],inactive
same,outcome,[4],inactive
same,outcome,[5],inactive
same,outcome,[7],inactive
same,outcome,[8],inactive
